“And” between values parts separate entries of the source, which are not always exact repeats. Identical values can stand only once. Screen size: about 5,500 compounds; about 2,000 (36%) were called active. About 18% were inconclusive and are not listed. Cut-off read from the data, not from the text of the source: active = normalized growth mostly below about 0.91 (no sharp cut-off); inconclusive = no clear call, values can overlap the other calls; inactive = mostly above about 0.92. Some of the results follow.
Assay: chemical genetic growth profiling, strain panel (AID 1159580);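 note: tested at 20 µM; growth read once vehicle control cultures reached saturation at 30 °C; 1 = growth at the plate median or of vehicle wells; lower values mean less growth of the strain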
Conditions: S. cerevisiae deletion strains, growth OD
[1] = locus YAL013W, strain DEP1, stronger effect = lower value
[2] = locus YBR229C, strain ROT2, stronger effect = lower value
[3] = locus YDL101C, strain DUN1, stronger effect = lower value
[4] = locus YDL134C, strain PPH21, stronger effect = lower value
[5] = locus YDR150W, strain NUM1, stronger effect = lower value
[6] = locus YEL061C, strain CIN8, stronger effect = lower value
[7] = locus YHR030C, strain SLT2, stronger effect = lower value
[8] = locus YJR043C, strain POL32, stronger effect = lower value
[9] = locus YJR075W, strain HOC1, stronger effect = lower value
[10] = locus YKL190W, strain CNB1, stronger effect = lower value
[11] = locus YLR039C, strain RIC1, stronger effect = lower value
[12] = locus YLR262C, strain YPT6, stronger effect = lower value
[13] = locus YMR263W, strain SAP30, stronger effect = lower value
[14] = locus YMR307W, strain GAS1, stronger effect = lower value
[15] = locus YNL322C, strain KRE1, stronger effect = lower value
[16] = locus YPL055C, strain LGE1, stronger effect = lower value
[17] = locus YPL241C, strain CIN2, stronger effect = lower value

Measured: normalized growth

Cc1cc(O)cc(=O)o1
inactive: [1] 0.999 | locus YAL021C, strain ccr4, stronger effect = lower value 0.991 | locus YAL026C, strain drs2, stronger effect = lower value 0.998 | locus YAL030W, strain snc1, stronger effect = lower value 0.993 | locus YBL061C, strain skt5, stronger effect = lower value 1 | locus YBR009C, strain hhf1, stronger effect = lower value 0.997 | locus YBR021W, strain FUR4, stronger effect = lower value 0.985 | locus YBR023C, strain chs3, stronger effect = lower value 1.01 | locus YBR171W, strain sec66, stronger effect = lower value 0.988 | [2] 0.992 | locus YBR231C, strain swc5, stronger effect = lower value 1.02 | locus YBR279W, strain paf1, stronger effect = lower value 1 | locus YCL011C, strain gbp2, stronger effect = lower value 0.991 | locus YCL016C, strain dcc1, stronger effect = lower value 0.991 | locus YCL029C, strain bik1, stronger effect = lower value 0.974 | locus YCL069W, strain vba3, stronger effect = lower value 1.01 | locus YCR088W, strain abp1, stronger effect = lower value 0.991 | locus YDL005C, strain med2, stronger effect = lower value 1.01 | locus YDL035C, strain GPR1, stronger effect = lower value 1.02 | locus YDL040C, strain nat1, stronger effect = lower value 1 | locus YDL074C, strain BRE1, stronger effect = lower value 1.01 | [3] 0.988 | [4] 1.03 | locus YDL185W, strain tfp1, stronger effect = lower value 0.971 | locus YDL192W, strain arf1, stronger effect = lower value 0.994 | locus YDR001C, strain nth1, stronger effect = lower value 0.989 | locus YDR069C, strain doa4, stronger effect = lower value 1.03 | locus YDR101C, strain arx1, stronger effect = lower value 0.971 | locus YDR137W, strain rgp1, stronger effect = lower value 0.998 | [5] 1.01 | locus YDR159W, strain sac3, stronger effect = lower value 1.02 | locus YDR162C, strain NBP2, stronger effect = lower value 1.02 | locus YDR195W, strain ref2 0.979 | locus YDR297W, strain sur2, stronger effect = lower value 1.02 | locus YDR318W, strain mcm21, stronger effect = lower value 1.02 | locus YDR334W, strain swr1, stronger effect = lower value 0.989 | locus YDR335W, strain msn5, stronger effect = lower value 1 | locus YDR388W, stronger effect = lower value 0.992 | locus YDR392W, strain spt3, stronger effect = lower value 1.03 | locus YDR502C, strain sam2, stronger effect = lower value 1 | locus YEL003W, strain gim4, stronger effect = lower value 0.992 | locus YEL037C, strain rad23, stronger effect = lower value 0.994 | locus YEL061C, strain CIN8 (second series), stronger effect = lower value 0.992 | [6] 1 | locus YER015W, strain faa2, stronger effect = lower value 1.01 | locus YER016W, strain bim1, stronger effect = lower value 0.994 | locus YER110C, stronger effect = lower value 0.986 | locus YER111C, strain swi4, stronger effect = lower value 1.01 | locus YER155C, strain BEM2 (second series), stronger effect = lower value 1.04 | locus YER155C, strain BEM2, stronger effect = lower value 0.982 | locus YER167W, strain BCK2, stronger effect = lower value 0.99 | locus YFR010W, strain ubp6, stronger effect = lower value 0.982 | locus YGL078C, strain dbp3, stronger effect = lower value 0.981 | locus YGL086W, strain mad1, stronger effect = lower value 0.969 | locus YGL167C, strain pmr1, stronger effect = lower value 0.983 | locus YGL173C, strain kem1, stronger effect = lower value 1.02 | locus YGL227W, strain vid30, stronger effect = lower value 1.01 | locus YGL240W, strain doc1, stronger effect = lower value 1.03 | locus YGL248W, strain PDE1, stronger effect = lower value 0.997 | locus YGL253W, strain hxk2, stronger effect = lower value 0.997 | locus YGR135W, strain pre9, stronger effect = lower value 1.03 | locus YGR252W, strain gcn5, stronger effect = lower value 1.09 | locus YHR013C, strain ard1, stronger effect = lower value 0.998 | locus YHR027C, strain rpn1, stronger effect = lower value 0.989 | [7] 0.992 and 0.959 | locus YHR079C, strain IRE1 (second series), stronger effect = lower value 0.992 | locus YHR079C, strain IRE1, stronger effect = lower value 0.969 | locus YHR094C, strain hxt1, stronger effect = lower value 0.986 | locus YHR129C, strain ARP1, stronger effect = lower value 1 | locus YHR142W, strain chs7, stronger effect = lower value 0.987 | locus YHR200W, strain rpn10, stronger effect = lower value 0.993 | locus YIL066C, strain RNR3, stronger effect = lower value 0.988 | locus YIL073C, strain SPO22, stronger effect = lower value 0.993 | locus YIL125W, strain kgd1, stronger effect = lower value 0.984 | locus YIR030C, strain dcg1, stronger effect = lower value 0.99 | locus YJL092W, strain hpr5, stronger effect = lower value 0.987 | locus YJL095W, strain BCK1 (second series), stronger effect = lower value 1 | locus YJL095W, strain BCK1, stronger effect = lower value 1.01 and 0.959 | locus YJL115W, strain asf1, stronger effect = lower value 0.969 | locus YJL129C, strain trk1, stronger effect = lower value 1 | locus YJL134W, strain LCB3, stronger effect = lower value 0.994 | locus YJL154C, strain vps35, stronger effect = lower value 0.989 | locus YJL164C, strain tpk1, stronger effect = lower value 0.996 | locus YJL166W, strain qcr8, stronger effect = lower value 1.03 | locus YJL168C, strain set2, stronger effect = lower value 0.992 | locus YJL187C, strain SWE1 (second series), stronger effect = lower value 0.992 | locus YJL187C, strain SWE1, stronger effect = lower value 1.01 | [8] 1.01 | locus YJR066W, strain TOR1, stronger effect = lower value 0.921 | [9] 0.998 | locus YKL009W, strain mrt4, stronger effect = lower value 0.961 | locus YKL068W, stronger effect = lower value 0.989 | locus YKL085W, strain MDH1 (second series), stronger effect = lower value 0.984 | locus YKL085W, strain MDH1, stronger effect = lower value 0.984 | locus YKL160W, strain elf1, stronger effect = lower value 0.994 | [10] 1.01 | locus YKR001C, strain vps1, stronger effect = lower value 0.983 | locus YKR026C, strain gcn3, stronger effect = lower value 0.993 | locus YKR091W, strain srl3, stronger effect = lower value 0.983 | locus YLL001W, strain dnm1, stronger effect = lower value 0.995 | locus YLL026W, stronger effect = lower value 1.01 | locus YLL041C, strain sdh2, stronger effect = lower value 0.985 | locus YLR027C, strain aat2, stronger effect = lower value 1.01 | [11] 1.02 | locus YLR058C, strain SHM2, stronger effect = lower value 1 | locus YLR102C, strain apc9, stronger effect = lower value 0.991 | locus YLR113W, strain HOG1, stronger effect = lower value 0.951 | locus YLR221C, strain rsa3, stronger effect = lower value 1.03 | locus YLR258W, strain gsy2, stronger effect = lower value 1.02 | locus YLR262C, strain YPT6 (second series), stronger effect = lower value 0.995 | [12] 1.04 | locus YLR268W, strain sec22, stronger effect = lower value 0.965 | locus YLR320W, strain mms22, stronger effect = lower value 1.05 | locus YLR330W, strain CHS5, stronger effect = lower value 0.99 | locus YLR342W, strain FKS1 (second series), stronger effect = lower value 1 | locus YLR342W, strain FKS1, stronger effect = lower value 1.01 | locus YLR357W, strain rsc2, stronger effect = lower value 0.973 | locus YLR370C, strain arc18, stronger effect = lower value 1.01 | locus YLR371W, strain rom2, stronger effect = lower value 0.974 | locus YLR384C, strain iki3, stronger effect = lower value 1 | locus YLR418C, strain cdc73, stronger effect = lower value 1.01 | locus YML016C, strain PPZ1, stronger effect = lower value 0.985 | locus YML032C, strain rad52, stronger effect = lower value 1.02 | locus YML120C, strain ndi1, stronger effect = lower value 0.994 | locus YML124C, strain tub3, stronger effect = lower value 0.994 | locus YMR058W, strain fet3, stronger effect = lower value 0.987 | locus YMR078C, strain ctf18, stronger effect = lower value 0.991 | locus YMR125W, strain sto1, stronger effect = lower value 0.955 | locus YMR129W, stronger effect = lower value 0.996 | locus YMR205C, strain PFK2, stronger effect = lower value 1.01 | locus YMR223W, strain ubp8, stronger effect = lower value 0.999 | locus YMR231W, strain pep5, stronger effect = lower value 1.01 | [13] 1.01 | [14] 1.01 | locus YNL067W, strain RPL9B, stronger effect = lower value 1.01 | locus YNL071W, strain lat1, stronger effect = lower value 1 | locus YNL183C, strain NPR1, stronger effect = lower value 0.898 | locus YNL209W, strain ssb2, stronger effect = lower value 0.995 | locus YNL233W, strain BNI4, stronger effect = lower value 0.997 | locus YNL248C, strain rpa49, stronger effect = lower value 0.99 | locus YNL250W, strain rad50, stronger effect = lower value 0.991 | locus YNL271C, strain bni1, stronger effect = lower value 0.976 | locus YNL298W, strain CLA4, stronger effect = lower value 0.988 | locus YNL307C, strain MCK1, stronger effect = lower value 0.977 | locus YNL322C, strain KRE1 (second series), stronger effect = lower value 0.99 | [15] 0.997 | locus YNR049C, strain mso1, stronger effect = lower value 0.984 | locus YNR052C, strain pop2, stronger effect = lower value 0.988 | locus YOL012C, strain htz1 0.84 | locus YOL147C, strain pex11, stronger effect = lower value 0.993 | locus YOR001W, strain rrp6, stronger effect = lower value 1.01 | locus YOR061W, strain CKA2, stronger effect = lower value 0.991 | locus YOR069W, strain VPS5, stronger effect = lower value 0.992 | locus YOR070C, strain gyp1, stronger effect = lower value 1.01 | locus YOR080W, strain dia2, stronger effect = lower value 0.997 | locus YOR083W, strain WHI5, stronger effect = lower value 0.999 | locus YOR106W, strain vam3, stronger effect = lower value 0.999 | locus YOR136W, strain idh2, stronger effect = lower value 0.971 | locus YOR144C, strain elg1, stronger effect = lower value 0.989 | locus YOR184W, strain ser1, stronger effect = lower value 0.992 | locus YOR231W, strain MKK1, stronger effect = lower value 0.965 | locus YOR265W, strain rbl2, stronger effect = lower value 1.01 | locus YOR270C, strain vph1, stronger effect = lower value 1.02 | locus YOR290C, strain snf2, stronger effect = lower value 0.974 | locus YOR316C, strain cot1, stronger effect = lower value 0.986 | locus YPL051W, strain arl3, stronger effect = lower value 0.999 | [16] 1.01 | locus YPL078C, strain atp4, stronger effect = lower value 0.994 | locus YPL106C, strain sse1, stronger effect = lower value 1.01 | locus YPL240C, strain hsp82, stronger effect = lower value 0.99 | [17] 1.01 | locus YPL256C, strain CLN2, stronger effect = lower value 0.948 | locus YPR119W, strain clb2, stronger effect = lower value 0.99 | locus YPR141C, strain kar3, stronger effect = lower value 0.984 | locus YPR163C, strain tif3, stronger effect = lower value 0.992 | locus YPR167C, strain met16, stronger effect = lower value 0.996 | strain wtn01, stronger effect = lower value 0.93

Cc1cc(OCOc2ccc(Cl)c(C)c2)ccc1Cl
inactive: [1] 0.984 | [2] 0.988 | locus YCL061C, strain MRC1, stronger effect = lower value 1.03 | [3] 1.05 | [4] 0.995 | [5] 0.997 | [6] 0.992 | locus YGR078C, strain PAC10, stronger effect = lower value 1.01 | locus YGR229C, strain SMI1, stronger effect = lower value 0.999 | [7] 0.814 | locus YHR087W, strain rtc3, stronger effect = lower value 0.955 | [8] 1.03 | [9] 1.02 | [10] 0.966 | [11] 1.11 | locus YLR058C, strain SHM2 (second series), stronger effect = lower value 0.989 | locus YLR085C, strain ARP6, stronger effect = lower value 0.973 | [12] 0.99 | locus YML094W, strain GIM5, stronger effect = lower value 0.982 | locus YMR219W, strain ESC1, stronger effect = lower value 0.991 | [13] 0.927 | [14] 0.834 | locus YNL153C, strain GIM3, stronger effect = lower value 1.01 | locus YNL298W, strain CLA4 (second series), stronger effect = lower value 1.04 | [15] 0.982 | locus YNR030W, strain Alg12, stronger effect = lower value 0.97 | locus YOL006C, strain TOP1, stronger effect = lower value 0.916 | [16] 0.975 | [17] 1 | locus YPR135W, strain CTF4, stronger effect = lower value 0.999

From PubChem BioAssay AID1159580 (chemical genetic matrix, 2015)
